# Measurements taken from PubChem BioAssay AID504400 (The Scripps Research Institute Molecular Screening Center, 2011).
# A number with no mark means an inactive call. How the calls were made is not given here.
# Test system: Imidazoline I2
# Experiment: CYP450 and receptor off-target profile – biochemical, Ricerca HitProfilingScreen, selectivity assay for S1P4 agonist project, late-stage follow-up (AID 504400)
# Details: Ricerca radioligand binding/enzyme panel plus CYP450, Central, at 10 µM, hits give high values
structure (smiles),measurement,value
Clc1ccc(OCCOc2ccc(Br)nc2Br)c(Cl)c1,inhibition,9%
